A selection: hits, their analogues and other compounds. The true share with any hit is near 14%.
MARV entry inh: qHTS for inhibitors of binding or entry into cells for Marburg Virus; AID 540276, 2011; Potency, µM (top dose mostly 37.8 µM), inactives show top-dose activity change, negative = inhibition, usual class: inhibitors; Marburg virus pseudotyped entry inhibition, cell reporter; hit rate 1.8% among 300,000; calls by dose curve; tested in HEK293 cells; further: potency means the concentration at half of the fitted maximal effect
HCMV inh: qHTS Assay for inhibitors of the human cytomegalovirus (HCMV). hit rate 4.5% among 410,000. AID 1259415, 2018. activity change, negative = inhibition, % at 57.5 µM. HFF cells, HCMV-luciferase reporter, 72 h; stronger effect = lower value; in the data active means activity change below about -60%; inconclusive means no clear call, values can overlap the other calls; inactive means above about -39%
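Human foreskin fibroblasts infected with luciferase-reporter HCMV at MOI 1 PFU/cell, compounds at two doses. Luciferase measured 72 h post infection; normalized to buffer-only basal and Salinomycin (10uM) controls.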
Pf growth 48h: Primary qHTS for delayed death inhibitors of the malarial parasite plastid, 48 hour incubation | P. falciparum luciferase growth in erythrocytes, 48 h | Potency, µM (series often up to 28.7 µM), for inactives: top-dose activity change, negative = inhibition, hits mostly inhibitors | hit rate 5.9% among 310,000 | AID 504832, 2011; further: potency means the concentration at half of the fitted maximal effect
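Luciferase-expressing parasites in RBCs, 2% Hct / 0.1% parasitemia final; RPMI 1640 + 0.5% Albumax; 37 C, 5% CO2, one generation; luminescence read-out, lower signal = inhibition.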
HCV inhibitor: qHTS Assay for Inhibitors of Hepatitis C Virus (HCV). Huh7.5.1 HCVcc-Cre infection, luciferase reporter, 44 h. hit rate 3.4% among 340,000. Potency, µM (doses to about 41.8 µM), inactives show at the highest dose activity change, negative = inhibition, usual class: inhibitors; further: potency means the concentration at half of the fitted maximal effect
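A cell-based infection assay in which seeded cells (1,000 per well) receive test compound after 4 h, are inoculated with HCVcc-Cre at approximately 0.5 moi, and are incubated 44 h before luminescence detection.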
Pf growth 96h: Primary qHTS for delayed death inhibitors of the malarial parasite plastid, 96 hour incubation; P. falciparum luciferase reporter growth, 96 h; Potency, µM (top dose mostly 28.7 µM), without a hit: at the highest dose activity change, negative = inhibition, actives largely listed as inhibitors; hit rate 6.9% among 320,000; further: potency means the concentration at half of the fitted maximal effect
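Infected RBCs, 2% Hct / 0.05% parasitemia final; luciferase-reporter P. falciparum; cpd 96 h, 37 C, 5% CO2; luciferase detection reagent; luminescence.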
LASV entry inh: qHTS for Inhibitors of binding or entry into cells for Lassa Virus | hit rate 1.2% among 300,000 | Lassa virus pseudotype entry inhibition, cell reporter | Potency, µM (titrated, usually from 37.9 µM), without a hit: top-dose activity change, negative = inhibition, most hits filed as inhibitors; calls by dose curve; tested in HEK293 cells; further: potency means the concentration at half of the fitted maximal effect; nearly all actives have a fitted effect of over 50% in size
* hit, by the source's call; [ ] = another dose, or the depositor's remark. Unless noted, the call rests on the fitted dose curve; in most records, active means well fitted inhibition curve with a large enough effect; inconclusive means small, poorly fitted or top-dose-only effect, or another doubt; inactive means no such curve, though single readings can be large or run the other way. On the % scale 0 is the no-effect control and ±100 the full control effect.

For CCOc1ccccc1NC(=O)C1CCN(S(=O)(=O)c2cc(Br)cc3c2N(C(C)=O)CC3)CC1 the results were MARV entry inh 3.7%[46.1 µM], HCMV inh 1.9 and LASV entry inh -1.1%[46.1 µM].
`CC(=O)N1CCOc2ccc(S(=O)(=O)NCC3CCC(C(=O)Nc4ccc(C)cn4)CC3)cc21` (stereo not drawn) gave MARV entry inh inconclusive, HCMV inh -68.1*, Pf growth 48h -16.2%, HCV inhibitor inconclusive, Pf growth 96h inconclusive and LASV entry inh inconclusive.
For COc1ccc(CNC(=O)CC(c2ccc(OC)cc2)N2Cc3ccccc3C2=O)cc1 (stereo not drawn) the results were HCMV inh inconclusive and LASV entry inh -0.3%[46.1 µM].
CCOC(=O)c1ccccc1NC(=O)Cc1sc(-c2cccnc2)nc1-c1ccc(C)cc1 was read as MARV entry inh 3.5%, Pf growth 48h 4.15µM*, HCV inhibitor -26.6%, Pf growth 96h 2.62µM* and LASV entry inh 12.2%.
`CN(C)S(=O)(=O)c1ccc2c(c1)nnn2CCNC(=O)Nc1ccc(Cl)cc1` gave HCMV inh -7.0 and LASV entry inh 4.3%[46.1 µM].
For COc1ccc(OC)c(/C=N\NC(=O)CSc2nnc(CCCc3ccc(OC)c(C)c3)o2)c1 the results were MARV entry inh -4.9%, HCMV inh -19.3, Pf growth 48h inconclusive, HCV inhibitor -9.8%, Pf growth 96h inconclusive and LASV entry inh -19.8%.
`Cn1cc(CN2CCC(C(=O)Nc3ccc(Oc4ccccc4F)cc3)CC2)cn1` gave HCMV inh inconclusive, Pf growth 48h -14.7%, HCV inhibitor 11.2µM* and Pf growth 96h inconclusive.
`Cc1cc(=O)n(CC(=O)N2CCN(c3ccccc3F)CC2)c2c1c(C)nn2C` gave HCMV inh -60.4* and LASV entry inh -24.3%[46.1 µM].
For Cc1ccc(-c2nn(-c3ccccc3)cc2C(=O)N2CCN(c3ccccn3)CC2)cc1 the results were MARV entry inh inconclusive, HCMV inh -5.7, Pf growth 48h inconclusive, HCV inhibitor 11.2µM*, Pf growth 96h inconclusive and LASV entry inh -18.9%.
Screening CC1COc2ccccc2N1S(=O)(=O)c1ccc(Cl)cc1 (stereo not drawn) returned MARV entry inh inconclusive, HCMV inh -5.8, Pf growth 48h 10.4µM*, HCV inhibitor -6.8%, Pf growth 96h inconclusive and LASV entry inh -19.0%[46.1 µM].
Screening O=C(C[C@@H]1C[C@@H]2c3cc(NS(=O)(=O)c4ccc(F)cc4)ccc3O[C@@H]2[C@@H](CO)O1)NC1CCCCC1 returned HCMV inh 17.0.
`c1csc(-c2nc3c4ccccc4c4ccccc4c3[nH]2)c1` gave MARV entry inh inconclusive, HCMV inh -20.6, Pf growth 48h inconclusive, HCV inhibitor 12.6µM*, Pf growth 96h inconclusive and LASV entry inh -28.2%.
`COc1ccc(-n2ccnc(NCc3cccs3)c2=O)cc1` gave HCMV inh 45.4 and LASV entry inh 14.1%[46.1 µM].
`O=C(CC1(O)C(=O)N(CCc2ccccc2)c2ccc(Br)cc21)c1ccccc1` (stereo not drawn) gave MARV entry inh inconclusive, HCMV inh -27.5 and LASV entry inh -16.8%[46.1 µM].
For O=C(c1ccoc1)N1CCN(c2cc(-c3ccco3)nc3cc(-c4ccccc4)nn23)CC1 the results were HCMV inh -73.0*.
COc1ccc(OC)c(NC(=O)CSc2nnc(Cc3cccn3C)n2-c2ccc(F)cc2)c1 was read as MARV entry inh 3.1%, HCMV inh 32.3, Pf growth 48h 13.1µM*, HCV inhibitor inconclusive and Pf growth 96h -13.1%.
CN1CCN(S(=O)(=O)c2ccc(NC(=O)c3cccc(S(=O)(=O)N4CCCC4)c3)cc2)CC1 was read as MARV entry inh -1.2%, HCMV inh 5.9, Pf growth 48h 11.7µM*, HCV inhibitor inconclusive, Pf growth 96h inconclusive and LASV entry inh -11.9%.
`CCOC(=O)C1=C(C)NC(=O)NC1c1ccc2c(c1)OCO2` (stereo not drawn) gave MARV entry inh 6.9%[46.1 µM], HCMV inh 5.3, Pf growth 48h -27.5%, HCV inhibitor -1.7%, Pf growth 96h 6.9% and LASV entry inh 5.3%.
Screening Cc1ccc(O)c(C2=Nc3ccccc3N=C(c3cccc(F)c3)C2)c1 returned LASV entry inh -1.8%[46.1 µM].
CC(=O)N1c2ccc(S(=O)(=O)NCC3CCC(C(=O)N4CCCC(C)C4)CC3)cc2CC1C (stereo not drawn) was read as HCMV inh 0.0, Pf growth 48h inconclusive, HCV inhibitor -17.0% and Pf growth 96h 1.17µM*.
COc1ccc(S(=O)(=O)NCC(c2cccs2)N2CCc3ccccc3C2)cc1 (stereo not drawn) was read as MARV entry inh -19.2%, HCMV inh -20.8, Pf growth 48h -24.1%, HCV inhibitor 1.5%, Pf growth 96h 5.9% and LASV entry inh 1.6%.
`O=C(/C=C/Nc1ccccc1Br)c1ccccn1` gave MARV entry inh inconclusive, HCMV inh -85.4*, Pf growth 48h -71.5%, HCV inhibitor -8.6%, Pf growth 96h inconclusive and LASV entry inh 1.12µM*.
For CCOc1ccc(N2CC(NC(=O)c3cc4ccccc4o3)CC2=O)cc1 (stereo not drawn) the results were HCMV inh -5.4 and LASV entry inh -3.6%[46.1 µM].
For O=C(NC1CCCCCCC1)c1ccc2c(c1)N(Cc1ccc(F)cc1)C(=O)CS2=O (stereo not drawn) the results were MARV entry inh inconclusive, HCMV inh -0.3, Pf growth 48h 11.7µM*, HCV inhibitor -0.2%, Pf growth 96h inconclusive and LASV entry inh -13.4%.
CN1C(=O)C(C(Nc2ccccc2)c2ccc(Br)cc2)c2ccccc21 (stereo not drawn) was read as HCMV inh 48.8.
Screening O=c1c2ccccc2nc(/C=C\c2ccccc2F)n1-c1ccc(O)cc1 returned HCMV inh -29.5 and LASV entry inh -27.5%[46.1 µM].
